# CTSL1 counter: blocks F. hepatica cathepsin L1 in PFM18AAP counter-screen | recombinant F. hepatica cathepsin L1, Z-Leu-Arg-MCA fluorescence | AID 1906 | inhibition, % at 5.96 µM | 0.49% of 300,000 active;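 active = inhibition above the mean of all tested compounds plus 3 SD, set per screening campaign, cut at about 17% in these data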
# PHOSPHO1 inh: inhibitors of human PHOSPHO1 phosphatase | Q8TCT1 | recombinant PHOSPHO1, absorbance phosphatase assay | inhibition, % at 13.3 µM | 1.1% of 290,000 active | AID 1565; in the data active = inhibition above about 60%
# Target sequence (Q8TCT1 whole entry, looked up): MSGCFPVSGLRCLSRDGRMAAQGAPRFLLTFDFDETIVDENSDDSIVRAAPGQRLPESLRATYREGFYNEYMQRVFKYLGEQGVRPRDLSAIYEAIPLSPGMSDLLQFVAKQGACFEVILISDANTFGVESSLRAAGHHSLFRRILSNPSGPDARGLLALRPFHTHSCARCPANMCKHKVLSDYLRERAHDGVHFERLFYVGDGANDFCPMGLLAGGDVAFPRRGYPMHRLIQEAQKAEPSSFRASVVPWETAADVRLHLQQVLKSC
# HNF4A DNA FP: change in binding of human HNF4 alpha to DNA. P41235. HNF4a-FITC DNA binding, fluorescence polarization, 1 h. activity change, % at 10 µM. 0.3% of 360,000 active. AID 1224865; in the data active = activity change above about 30%, passing the limit was not always enough
# NRP1-CendR mod: modulators of CendR peptide binding to human neuropilin-1 | O14786 | inhibition, % at 25 µM | 0.85% of 360,000 active | FAM-RPARPAR peptide binding to NRP-1, fluorescence polarization;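 active = inhibition or corrected inhibition above about 18%, plus a signal ratio from 0.5 to 1.5, limit read from the data, passing the limit was not always enough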
# Rpn11 inh: Rpn11 (human) deubiquitinase inhibition. AID 588493. inhibition, % at 20 µM. human 26S proteasome, Ub4-pepOG fluorescence polarization; 20S core pre-blocked with epoxomicin. 0.59% of 360,000 active. O00487;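 active = inhibition at 20 µM, scaled to each plate's controls, above about 33%, limit read from the data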
# Target sequence (O00487 whole entry, looked up): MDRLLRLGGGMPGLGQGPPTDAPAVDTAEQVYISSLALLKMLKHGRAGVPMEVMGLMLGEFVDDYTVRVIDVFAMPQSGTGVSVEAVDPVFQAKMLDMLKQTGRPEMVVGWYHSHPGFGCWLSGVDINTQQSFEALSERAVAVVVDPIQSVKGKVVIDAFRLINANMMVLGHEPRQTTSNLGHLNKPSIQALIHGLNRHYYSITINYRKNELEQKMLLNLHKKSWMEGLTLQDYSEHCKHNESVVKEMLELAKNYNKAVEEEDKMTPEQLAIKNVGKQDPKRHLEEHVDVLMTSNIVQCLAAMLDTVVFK
# TPT1 inh: inhibitors of Candida albicans tRNA 2'-phosphotransferase TPT1 | recombinant caTPT1, FP RNA substrate dephosphorylation | inhibition, % at 5 µM | 0.81% of 300,000 active | AID 1962;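 active = inhibition above the mean of all tested compounds plus 3 SD, set per screening campaign, cut at about 24% in these data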
# Rpn11 confirm: Rpn11 inhibition confirmation, single concentration; shares compounds with Rpn11 inh; purified human 26S proteasome, Ub4-pepOG fluorescence polarization; proteasome pretreated with epoxomicin; inhibition, % at 20 µM; 29% of 1,900 active; AID 602318
# MMP-2 counter: blocks human MMP-2, flagging nonselective RPN11 hits. shares compounds with Rpn11 inh. recombinant MMP-2, FRET peptide cleavage fluorescence. inhibition, % at 20 µM. 4% of 1,900 active. AID 602330;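 note: human MMP-2 activated beforehand with APMA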
# Thrombin inh: counter-screen for RPN11 inhibitors: inhibition of bovine thrombin. bovine thrombin cleavage of Ub4-pepOG, fluorescence polarization. 13% of 1,900 active. AID 602333. shares compounds with Rpn11 inh. inhibition, % at 20 µM;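 active = mean inhibition at least 40% at 20 µM, or signal 3 deviations below plate average, so some actives read negative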
# A number is an active result; . = inactive; / = no result given; + = active, no number. Hits are enriched below; roughly 3.3% of the tested compounds scored in any of these assays. Cut-off read from the data, not from the text of the source, unless noted: active = inhibition above about 40%; inactive = the rest.
SMILES,CTSL1 counter,PHOSPHO1 inh,HNF4A DNA FP,NRP1-CendR mod,Rpn11 inh,TPT1 inh,Rpn11 confirm,MMP-2 counter,Thrombin inh
C#CCNC(=O)c1ccc2sc([C@H]3C[C@H](O)[C@@H](CO)O3)nc2c1,/,/,.,.,.,/,/,/,/
COc1ccccc1Cn1c(=S)[nH]c2cc(C(=O)N3CCN(c4ccccc4OC)CC3)ccc2c1=O,.,.,.,.,.,.,/,/,/
O=C(/C=C/c1ccco1)Nc1cccc(C(=O)Nc2ccccc2C(=O)O)c1,.,.,.,.,70.4,.,57.0,.,.
COC(=O)c1ccccc1NC(=O)COC(=O)CSc1nnc(N)s1,.,.,.,.,.,.,/,/,/
COC(=O)c1c(NC(=O)COC(=O)c2ccc(NC(=O)CC#N)cc2)sc2c1CCCCC2,.,.,.,.,95.9,.,106.1,.,.
COc1cccc(SCc2noc(C(=O)NCCCN3CCOCC3)c2C(=O)NCCCN2CCOCC2)c1,.,/,.,.,.,.,/,/,/
CSc1ccc(CN2CCN(Cc3ccccc3)C(CCO)C2)cc1 (centres undefined),.,.,.,.,.,.,/,/,/
CC(C)NC(=O)c1ccc(S(=O)(=O)N(C)C)cc1,.,.,.,.,39,.,.,.,.
NC(=O)c1sc2nc(-c3ccccc3)ccc2c1N,.,.,.,.,45,.,.,.,.
CC(C)Cc1cc(-c2ccco2)c(C#N)c(N)n1,.,.,.,.,60,.,.,.,.
O=C(NCc1ccccn1)C12CC3CC(CC(C3)C1)C2,.,.,.,.,.,.,/,/,/
CCS(=O)(=O)N1N=C(c2cccs2)CC1c1cc2cc(C)ccc2nc1Cl (centres undefined),.,.,.,.,64.5,.,.,.,.
CC(C)n1ncc2c(C(=O)Nc3ccc(S(N)(=O)=O)cc3)cc(C3CC3)nc21,/,/,.,46,79,/,90,.,.
COc1ccc2nc(SCC(=O)Nc3ccc(S(=O)(=O)N4CCCC4)cc3)c(C#N)cc2c1,.,.,.,.,40.4,.,.,.,.
COc1nc(-c2ccccc2)ccc1-c1noc(-c2cccs2)n1,.,/,.,.,46,.,.,.,.
CCCCN1C(=O)c2ccc(C(=O)Nc3c(N)n(CCCC)c(=O)n(C)c3=O)cc2C1=O,.,.,.,.,.,.,/,/,/
C/C(=N\Nc1ccc(C#N)cc1[N+](=O)[O-])c1ccc(C)o1,.,.,.,.,64,.,.,.,.
C=CCn1c(CCC(=O)O)ccc1-c1ccc(OC)cc1,.,.,.,.,38.0,.,.,.,.
COc1cc(NS(=O)(=O)c2ccc(NC(=O)c3cccs3)cc2)nc(OC)n1,.,.,.,.,.,.,/,/,/
CN(c1ccc(C(=O)NC2CCCC2)cc1)S(=O)(=O)c1ccc(Cl)cc1,.,.,.,.,.,.,/,/,/
CN(C(=O)CSc1ncnc2sc3c(c12)CCC3)C1CCS(=O)(=O)C1 (centres undefined),/,/,.,.,.,/,/,/,/
Clc1ccccc1-c1nnc2sc(-c3ccco3)nn12,.,.,.,.,.,.,/,/,/
Cc1ccc2nc(NC(=O)c3ccc(-c4nc5ccccc5s4)s3)sc2c1,.,.,69,.,152,.,.,.,.
COc1ccccc1NC(=O)CCC(=O)c1ccc(-c2ccccc2)cc1,.,.,.,.,59,.,.,.,.
COc1ccc(-c2nn(CCC(=O)O)cc2/C=C2\SC(N)=NC2=O)cc1,.,.,.,.,46.8,.,.,.,.
SMILES,CTSL1 counter,PHOSPHO1 inh,HNF4A DNA FP,NRP1-CendR mod,Rpn11 inh,TPT1 inh,Rpn11 confirm,MMP-2 counter,Thrombin inh
CCc1ccccc1NC(=O)c1cccc(NC(=O)/C=C/c2ccco2)c1,.,.,.,.,.,.,/,/,/
CCCC(=O)Nc1sc2c(c1C#N)CCCC2,.,.,.,.,.,.,/,/,/
O=C(Nn1cnnc1)c1ccc(Br)s1,.,.,.,.,51,.,.,.,.
CN(CCC#N)C(=O)COC(=O)c1c2c(nc3ccccc13)/C(=C/c1ccco1)CC2,.,.,.,.,71.4,.,44.8,.,.
O=C1NC(=S)NC1=Cc1ccc2c(c1)CCC2,/,/,39.5,.,46.2,/,.,.,.
CCCNC(=O)C(Cc1ccc(C(F)(F)F)cc1)NC(=O)c1ccc(C#N)cc1 (centres undefined),/,/,.,.,.,/,/,/,/
CCOC(=O)[C@@H]1[C@H]2COc3ccccc3[C@H]2N2C(=O)N(c3ccc(C)cc3)C(=O)[C@]12C,.,.,.,.,.,.,/,/,/
CCCCn1c(N)c(N(Cc2ccccc2OC)C(=O)C(C)Oc2cccc(Cl)c2)c(=O)[nH]c1=O (centres undefined),/,/,.,.,.,/,/,/,/
CC(=O)c1ccc(OCC(=O)N(C)CC(=O)Nc2ccc(N3CCOCC3)cc2)cc1,/,/,.,.,.,/,/,/,/
Oc1ccc(/C=C/c2ccc3ccccc3n2)cc1,.,.,.,.,.,.,/,/,/
COc1ccc(CNCc2cn(-c3cccc(F)c3)nc2-c2ccc(C)o2)cc1,.,.,.,.,43,.,.,.,.
Cc1cccc2c1c1ccc3c(c1n2C)C(=O)C=CC3=O,/,.,.,.,42,/,.,.,.
Cc1cc(C(=O)Nc2ccc3c(c2)OCCO3)ccc1[N+](=O)[O-],.,.,.,.,.,.,/,/,/
CN1/C(=C\C(=S)NC(=O)c2ccccc2Cl)C(C)(C)c2ccccc21,.,.,68,.,86,.,.,42,.
CCOC(=O)/C(C#N)=C/c1cccc(C)c1,/,.,.,.,.,/,/,/,/
NC1=NC(=O)/C(=C/c2cn(CCC(=O)O)nc2-c2ccc(Cl)cc2)S1,.,.,.,.,43.0,.,46.4,.,.
N#Cc1cccnc1N1CCN(C(C(=O)NC2CCCC2)c2ccc(F)cc2)CC1 (centres undefined),/,/,.,.,/,/,/,/,/
NS(=O)(=O)c1ccc(NC(=O)c2cccc(N3C(=O)c4ccccc4C3=O)c2)cc1,.,.,.,.,79.0,.,81.8,.,.
Cc1ccc(C)c(S(=O)(=O)N2CCCCC2CCNC(=O)C(=O)NC2CCCC2)c1 (centres undefined),.,/,.,.,.,.,/,/,/
Cc1ccc(/C=C2\SC(=S)N(C3CCS(=O)(=O)C3)C2=O)o1 (centres undefined),.,.,.,.,51,.,.,.,.
O=C(NC(=S)Nc1cccc(NC(=S)NC(=O)c2ccccc2)c1)c1ccccc1,/,/,.,.,40.1,/,.,48.9,.
CCCN(CC(=O)Nc1cc(C)on1)S(=O)(=O)c1cccc(C(F)(F)F)c1,.,.,.,.,35,.,.,.,.
COc1ccc(N2C(=O)c3ccccc3NC23CCCC3)cc1,.,.,.,.,37,.,.,.,.
O=C(COc1ccc([N+](=O)[O-])cc1)Nc1cccc2nsnc12,.,.,.,.,75.3,.,.,.,.
